Over roughly 24,000 sequences, “enrichment r” has its median near 0.99; the highest 2% begin near 3.7. Many of the other results were omitted from the sample, so the highest values are more common in it than they were.

Among the data in PMC12136788 are binding signal values, retold here.

T1: UNK ZnF1-3 (human, UniProt Q9C0B0 31-174)
T1 sequence: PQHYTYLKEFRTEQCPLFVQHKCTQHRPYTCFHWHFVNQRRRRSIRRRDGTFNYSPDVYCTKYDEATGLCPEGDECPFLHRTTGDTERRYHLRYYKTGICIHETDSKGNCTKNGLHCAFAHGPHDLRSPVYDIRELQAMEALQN

B1: chr12:56499883:56499884:+_ENSMUSG00000021024_ENSMUST00000021412|mus_mus|FALSE|FALSE (ssRNA)
RNA: GGGAGUUCUACAGUCCGACGAUCGAUAGUAAUGUGACGGUCAAAACCGGCGCUGGAACCCCGGGACAUGGCGUUCCUGCUAUUUUAAACACAGUCUGCACCCCGUAGCACACACACCAGGGACCCAAGCCCCCUCCCGGAAGUCAACAGAGGAUUGAGCAUCA
B2: chr8:110352747:110352748:+_ENSG00000120533_ENST00000521662|hu_mus|FALSE|FALSE (ssRNA)
RNA: GGGAGUUCUACAGUCCGACGAUCCAGGGCUCUGCCUUUUGGAGUGAUUUCAGCCACCAAGUCAUCAACAGUAACGUGUUCUAGUCCUUUUUCUUUAAUUACCUCUUUACAGUGUGCCUUUAGCUGAUCCUUCCAGCCGCACUCCAACAGAGGAUUGAGCAUCA
B3: chr6:31457689:31457690:+_ENSMUSG00000025609_ENSMUST00000142469|perfect_dup|motif|central (ssRNA)
RNA: GGGAGUUCUACAGUCCGACGAUCUGAUCAGGUCUACCAGGUUGCCUUUAGGAGGAGUCAUGCUGUCAGGAAAGAAAUUUACGGAGGUGUCAAAGAGCUGAGUUCUUUGAGCAUAGGUAUGAUCCACAUCUGAAAAGCCAUAAUCAACAGAGGAUUGAGCAUCA
B4: chr12:25667166:25667167:+_ENSMUSG00000036333_ENSMUST00000066652|mus_mus|motif|central (ssRNA)
RNA: GGGAGUUCUACAGUCCGACGAUCUCUUCCACAUAAUUUAUCACACUCUGUGAUAUAAGAACCGACAUUUUCACAGAAAUCGGUAGCCGACUUUAAUUCACCGUGUCACGGCCUGGCCGAAGACGGCGCCCUCAGCUCUGCAGACAACAGAGGAUUGAGCAUCA
B5: chr19:8913615:8913616:-_ENSMUSG00000071658_ENSMUST00000096259|mus_hu|mus_mus_mus_hu_False|1_8 (ssRNA)
RNA: GGGAGUUCUACAGUCCGACGAUCAGGGUACCAAAACCUUCUGCCUGAAAUGGGUGCCCCACCCAGUAGGGAGUUGCAGCUGAAAGUAUCUGAUGCAGAAGCAGUGACUAUACGAAAGGAGGCCCCUGAUGCUCAGACGAGAUCCAACAGAGGAUUGAGCAUCA
B6: chr2:241070490:241070491:-_ENSG00000172428_ENST00000607357|hu_mus|FALSE|FALSE (ssRNA)
RNA: GGGAGUUCUACAGUCCGACGAUCUCACAGACAUGGAGCACAUAGGACCGGGCGGCCUCACUGGACAUCAUCAUCAUCAAAAAGGUCUUCAAAAUCAUUAAAAAAGUCUGCAUGAACGGCCUUCUCAUUGGCUGCCAGGUCCAUCAACAGAGGAUUGAGCAUCA

This assay addresses T1, UNK ZnF1-3. The experiment in a line: nsRBNS (natural sequence RNA bind-n-seq); RBNS binding buffer (assumed for nsRBNS): 25 mM Tris pH 7.5, 150 mM KCl, 3 mM MgCl2, 0.01% Triton X-100, 500 ug/ml BSA, 20 U/ml SUPERase-In, 4 C; UNK is unkempt and MSI1 is Musashi-1; names of the RNAs are library labels; protein concentration not given here; high values mean tight binding.
Take B1: the binding signal amounted to 0.679 enrichment R.
The molecule B2 had a binding signal of 0.801 enrichment R.
Under B3 stands 1.63 enrichment R; under B4, 0.699 enrichment R; under B5, 1.25 enrichment R.
In turn, B6 had a binding signal of 0.924 enrichment R.
